Data from PubChem BioAssay (NCATS).
Results filed as inconclusive are left out. The source made the active and inactive calls. Unless noted, calls follow the shape of the dose curve; as a rule, active = well fitted curve in either direction with a large enough effect (not every such curve was filed as active); inconclusive = small, poorly fitted or top-dose-only effect, or another doubt; inactive = flat fitted curve, though single readings scatter.

What was measured:
[1] = molecular target: Lysosomal acid glucosylceramidase (Homo sapiens) (UniProt P04062); assay: Glucocerebrosidase-p2 (AID 348; in the data active = potency below about 10 µM; also: potency is read from the fitted curve at half-maximal effect); settings: purified GBA, blue fluorogenic substrate, 40 min
Lysosomal acid glucosylceramidase (Homo sapiens), sequence (P04062 whole entry, looked up): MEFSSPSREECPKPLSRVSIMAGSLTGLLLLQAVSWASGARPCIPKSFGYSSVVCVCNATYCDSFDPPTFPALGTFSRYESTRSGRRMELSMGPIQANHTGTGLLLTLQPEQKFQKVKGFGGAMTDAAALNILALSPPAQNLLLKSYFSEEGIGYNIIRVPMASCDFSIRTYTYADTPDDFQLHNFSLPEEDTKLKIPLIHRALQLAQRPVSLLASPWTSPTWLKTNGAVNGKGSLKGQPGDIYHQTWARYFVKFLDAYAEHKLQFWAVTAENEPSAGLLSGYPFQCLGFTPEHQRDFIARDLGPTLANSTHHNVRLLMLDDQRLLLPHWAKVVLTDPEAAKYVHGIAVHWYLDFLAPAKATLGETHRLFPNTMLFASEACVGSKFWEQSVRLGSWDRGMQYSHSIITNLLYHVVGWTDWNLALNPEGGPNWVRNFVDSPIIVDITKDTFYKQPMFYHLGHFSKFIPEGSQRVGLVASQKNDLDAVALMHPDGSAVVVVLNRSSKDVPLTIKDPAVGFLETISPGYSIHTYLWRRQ
Outline: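 Compounds titrated from 0.6 nM upwards against 0.2 nM enzyme in pH 5.9 citric acid/KH2PO4, taurocholate, tween-20; blue fluorogenic substrate 80 uM, 40 min room temperature, stopped and read Ex 365/Em 440 for AC50.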

[2] = molecular target: Cytochrome P450 1A2 (Homo sapiens) (UniProt P05177); assay: p450-cyp1a2 (AID 410; calls by dose curve; also: potency is read from the fitted curve at half-maximal effect;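 as to activity change, negative = inhibition: -100% = full effect of reference inhibitor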); settings: recombinant CYP1A2, luciferin-ME demethylation, luminescence; series mostly up to 57 µM
Cytochrome P450 1A2 (Homo sapiens), sequence (P05177 whole entry, looked up): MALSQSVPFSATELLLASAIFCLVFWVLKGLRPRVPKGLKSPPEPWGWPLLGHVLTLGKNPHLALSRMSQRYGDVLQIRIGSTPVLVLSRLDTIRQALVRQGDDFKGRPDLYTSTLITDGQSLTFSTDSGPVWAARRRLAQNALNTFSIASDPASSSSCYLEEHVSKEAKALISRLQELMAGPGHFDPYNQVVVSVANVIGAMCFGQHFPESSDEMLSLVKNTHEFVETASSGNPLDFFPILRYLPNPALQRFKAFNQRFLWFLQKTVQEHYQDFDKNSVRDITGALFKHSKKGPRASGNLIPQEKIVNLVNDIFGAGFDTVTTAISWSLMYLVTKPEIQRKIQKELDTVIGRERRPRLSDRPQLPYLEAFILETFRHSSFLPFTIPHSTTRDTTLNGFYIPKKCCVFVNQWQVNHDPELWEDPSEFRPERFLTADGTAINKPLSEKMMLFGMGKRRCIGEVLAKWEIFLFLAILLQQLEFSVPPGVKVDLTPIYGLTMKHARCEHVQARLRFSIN
Outline: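 Luminescent readout of luciferin formed from Luciferin-ME by human CYP1A2; data normalized against complete inhibition by 57 uM furafylline. Enzyme 20nM, substrate 100uM at Km, 100mM KPO4 buffer, 60 min reaction at room temperature.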

[3] = NFAT Signaling Pathway (AID 444); settings: Jurkat NFAT-bla M1, carbachol, beta-lactamase ratio, 5 h; at 7.69 µM (top of the series) unless noted;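 also: carbachol stimulus at about its EC50 of 1 µM final; % is scaled to controls: 0 for no effect and ±100 for the full control effect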
Outline: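 Jurkat cells carrying an NFAT-driven β-lactamase reporter and co-transfected muscarinic M1 receptor were treated with compound plus carbachol (1 uM final, an EC50 level) for 5 h at 37 °C. CCF4 loading followed for 1 h at RT; 460/530 nm ratio gave %activity.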

[4] = Stat Signaling Pathway (AID 446); settings: ME-180 SIE beta-lactamase reporter, IL-6 stimulated, 5 h; at 7.69 µM (top of the series) unless noted;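 also: ME-180 cervical cancer cells given 40 pM IL-6 alongside compound; SIE-controlled beta-lactamase reporter measured as 460/530 nm FRET emission ratio; % is scaled to controls: 0 for no effect and ±100 for the full control effect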
Outline: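 ME-180 cells carrying a SIE-driven beta-lactamase reporter are stimulated with 40 pM IL-6 for 5 h at 37C in the presence of compound. The 460/530 nm FRET substrate ratio is read after 2.5 h at RT. Data are normalised to 300 pM IL-6 and to 125 nM JAK inhibitor controls.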

[5] = molecular target: Glucocorticoid receptor (Homo sapiens) (UniProt P04150); assay: GR-EFC Redistribution (AID 451; calls by dose curve; also: potency is read from the fitted curve at half-maximal effect); settings: CHO-K1 GR-EFC translocation, beta-gal luminescence, 2 h
Glucocorticoid receptor (Homo sapiens), sequence (P04150 whole entry, looked up, the tested form may be a part): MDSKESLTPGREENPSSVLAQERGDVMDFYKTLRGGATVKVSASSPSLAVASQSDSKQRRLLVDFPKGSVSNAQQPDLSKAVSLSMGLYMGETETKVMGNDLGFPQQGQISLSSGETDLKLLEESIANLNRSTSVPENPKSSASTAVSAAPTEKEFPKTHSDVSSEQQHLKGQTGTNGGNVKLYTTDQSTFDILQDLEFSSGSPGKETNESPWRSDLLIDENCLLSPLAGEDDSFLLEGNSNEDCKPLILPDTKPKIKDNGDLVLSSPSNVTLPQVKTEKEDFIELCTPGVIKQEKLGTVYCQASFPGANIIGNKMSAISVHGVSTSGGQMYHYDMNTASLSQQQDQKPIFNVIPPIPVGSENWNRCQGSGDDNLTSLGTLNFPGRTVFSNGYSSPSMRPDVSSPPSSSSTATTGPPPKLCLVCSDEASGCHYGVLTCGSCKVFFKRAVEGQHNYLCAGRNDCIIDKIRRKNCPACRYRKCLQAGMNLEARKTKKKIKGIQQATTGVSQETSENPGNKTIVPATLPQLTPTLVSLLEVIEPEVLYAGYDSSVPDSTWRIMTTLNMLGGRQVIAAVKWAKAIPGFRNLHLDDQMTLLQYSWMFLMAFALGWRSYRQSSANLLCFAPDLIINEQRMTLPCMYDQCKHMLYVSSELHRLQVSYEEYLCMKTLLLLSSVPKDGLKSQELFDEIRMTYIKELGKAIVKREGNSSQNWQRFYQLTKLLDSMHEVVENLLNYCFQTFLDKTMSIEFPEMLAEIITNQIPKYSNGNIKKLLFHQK
Outline: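 CHO-K1 cells stably expressing nuclear-localized β-gal enzyme acceptor and GR fused C-terminally to the enzyme donor fragment; ligand-driven nuclear translocation restores β-gal by complementation. Compounds titrated up to 46 uM final, 2 h at 37 °C; luminescence read.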

[6] = molecular target: Mitogen-activated protein kinase 10 (Mus musculus) (UniProt Q61831); assay: JNK3 AlphaScreen Assay (AID 530); settings: JNK3 lysate, c-Jun phosphorylation; series mostly up to 57.1 µM;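 also: kinase came from lysate of stimulated human HepG2 cells; signal reports phosphorylation of biotinylated GST-cJun 1-79 at Ser73 with 10 µM ATP; % is scaled to controls: 0 for no effect and ±100 for the full control effect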
Outline: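 Inhibitors reduce antibody binding to phosphorylated biotin-cJun, lowering AlphaScreen luminescence. Lysates from HepG2 cells pre-activated by IL-1beta plus TNF-alpha supplied JNK3; compounds were titrated.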

[7] = molecular target: 3',5'-cyclic-AMP phosphodiesterase 4B (Homo sapiens) (UniProt Q07343); assay: qHTS Assay for Inhibitors of PDE-IV (AID 607; active = well fitted activation curve with a large enough effect in the main read-out, with a control signal flat, not every such curve was filed as active; also: % of control where 0% means no effect); settings: HEK293 ACTOne CNG channel cells, membrane potential fluorescence; series mostly up to 22.9 µM
3',5'-cyclic-AMP phosphodiesterase 4B (Homo sapiens), sequence (Q07343 whole entry, looked up): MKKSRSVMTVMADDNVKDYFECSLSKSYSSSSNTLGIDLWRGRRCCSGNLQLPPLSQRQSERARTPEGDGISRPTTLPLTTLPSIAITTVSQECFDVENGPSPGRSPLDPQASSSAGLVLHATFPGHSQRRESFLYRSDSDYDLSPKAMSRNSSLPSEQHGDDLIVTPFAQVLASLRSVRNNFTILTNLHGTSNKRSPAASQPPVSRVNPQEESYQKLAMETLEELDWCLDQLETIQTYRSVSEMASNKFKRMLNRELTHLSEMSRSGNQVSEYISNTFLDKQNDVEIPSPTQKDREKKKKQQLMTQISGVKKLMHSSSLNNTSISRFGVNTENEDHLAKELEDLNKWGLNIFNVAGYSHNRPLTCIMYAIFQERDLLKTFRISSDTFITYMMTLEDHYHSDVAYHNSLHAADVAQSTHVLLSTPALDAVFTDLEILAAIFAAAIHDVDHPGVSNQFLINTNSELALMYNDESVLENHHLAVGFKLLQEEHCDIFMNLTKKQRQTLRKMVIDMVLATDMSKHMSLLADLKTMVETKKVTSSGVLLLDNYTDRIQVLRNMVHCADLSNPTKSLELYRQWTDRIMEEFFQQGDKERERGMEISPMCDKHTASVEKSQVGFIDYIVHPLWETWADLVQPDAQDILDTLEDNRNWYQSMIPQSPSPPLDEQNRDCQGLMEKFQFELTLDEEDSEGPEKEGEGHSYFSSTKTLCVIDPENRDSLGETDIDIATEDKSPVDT
Outline: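 HEK293 ACTOne cells with CNG channel (1000/well), endogenous PDE4; membrane potential dye, compounds up to 22.9 uM final. Fluorescence Ex 535/Em 590; RO 20-1724 (100 uM final) as reference.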

[8] = molecular target: Cytochrome P450 3A4 (Homo sapiens) (UniProt P08684); assay: qHTS Assay for Activators of Cytochrome P450 3A4 (AID 885; active = well fitted curve in the direction sought with a large enough effect; an effect the other way counts as inactive or inconclusive; also: nearly all actives have a fitted effect of over 65% in size; also: potency is read from the fitted curve at half-maximal effect); settings: recombinant CYP3A4, Luciferin-PPXE luminescence, 60 min; series mostly up to 57.1 µM
Cytochrome P450 3A4 (Homo sapiens), sequence (P08684 whole entry, looked up): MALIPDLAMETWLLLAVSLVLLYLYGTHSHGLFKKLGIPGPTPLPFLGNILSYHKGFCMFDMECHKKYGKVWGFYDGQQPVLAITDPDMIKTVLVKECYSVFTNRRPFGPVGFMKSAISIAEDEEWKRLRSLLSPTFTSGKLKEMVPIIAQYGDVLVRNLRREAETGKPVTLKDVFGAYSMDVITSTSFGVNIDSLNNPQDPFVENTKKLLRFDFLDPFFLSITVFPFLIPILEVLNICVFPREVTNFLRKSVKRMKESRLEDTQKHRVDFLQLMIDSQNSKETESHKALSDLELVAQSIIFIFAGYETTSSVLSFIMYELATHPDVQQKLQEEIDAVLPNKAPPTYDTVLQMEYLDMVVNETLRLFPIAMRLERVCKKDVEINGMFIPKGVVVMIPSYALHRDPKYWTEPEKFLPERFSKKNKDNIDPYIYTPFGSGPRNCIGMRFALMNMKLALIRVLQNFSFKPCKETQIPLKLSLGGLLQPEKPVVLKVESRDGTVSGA
Outline: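 Human CYP3A4 (20 nM) with Luciferin-PPXE at 25 uM (its KM) in 200 mM KPO4; 10 min compound preincubation, then NADPH regeneration and 60 min reaction at RT. Luciferin read by luminescence; normalized to 57 uM ketoconazole full inhibition.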

[9] = qHTS Assay for Lipid Storage Modulators (AID 1519; calls by dose curve); settings: Drosophila S3 cells, BODIPY lipid droplet/cell ratio, laser cytometry, cells loaded with oleic acid; for activity change, negative = inhibition: at 57.5 µM (top of the series)
Outline: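 Cells seeded at 5,000 per well were treated with compounds over a concentration series and loaded with oleic acid (400 uM, as added). Lipid droplet fluorescence (488 nm excitation, 500-530 nm channel) was read by laser-scanning cytometry and normalized to 20 uM Triacsin C.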

[10] = Primary qHTS for small molecule stabilizers of the endoplasmic reticulum resident proteome: Secreted ER Calcium Modulated Protein (SERCaMP) assay (AID 1508630; active = well fitted curve in the direction sought with a large enough effect; an effect the other way counts as inactive or inconclusive; also: % is scaled to controls: 0 for no effect and ±100 for the full control effect); settings: SH-SY5Y GLuc-SERCaMP (Gaussia luciferase released on ER calcium loss) secretion, thapsigargin, luminescence; series mostly up to 38.4 µM
Outline: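 GLuc-SERCaMP-expressing SH-SY5Y cells, pretreated 16 h with compound, are challenged with thapsigargin to empty ER calcium stores; after 4 h, coelenterazine is added directly to the medium and luminescence is imaged.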

[11] = AP1 Signaling Pathway (AID 357); settings: ME-180 (cervical carcinoma) AP-1-bla reporter, EGF-induced, beta-lactamase ratio, 5 h; at 7.69 µM (top of the series) unless noted
Outline: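 Titration-series screen for positive or negative modulators of EC50 EGF-induced signaling in ME-180 cells carrying an AP-1-driven beta-lactamase reporter. After 5 hours at 37 degrees Celsius, CCF4 460nm/530nm emission ratio gave %Activity; AC50 values derived.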

[12] = molecular target: Glucocorticoid receptor (Homo sapiens) (UniProt P04150); assay: GR-GFP Redistribution (AID 450;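 active = compounds whose dose series gives a full or clear partial fitted curve of increased nuclear translocation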; also: potency is read from the fitted curve at half-maximal effect); settings: U2OS GR-GFP nuclear translocation, laser cytometry, 2 h
[13] = Confirmation and Secondary Assay for Modulators of Hemoglobin Beta Chain Splicing at IVS2 654 locus (AID 910; active = well fitted curve in the direction sought with a large enough effect; an effect the other way counts as inactive or inconclusive;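 also: per-well total GFP intensity by laser scanning cytometry after 2-day treatment; % of control where 0% means no effect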); settings: HeLa EGFP-654 splicing reporter, GFP fluorescence, 48 h; series mostly up to 38.3 µM
Outline: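 HeLa cells stably carrying EGFP interrupted by mutant beta-globin IVS2-654 intron (CMV-driven) were treated with compound for 2 days at 37C; corrected splicing was scored as total peak GFP intensity per well (488 nm excitation, 500-520 nm emission).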

[14] = molecular target: Ubiquitin carboxyl-terminal hydrolase 1 (Homo sapiens) (UniProt O94782); assay: Inhibitors of USP1/UAF1: Pilot qHTS (AID 504865; active = well fitted curve in the direction sought with a large enough effect; an effect the other way counts as inactive or inconclusive; also: nearly all actives have a fitted effect of over 35% in size; also: potency is read from the fitted curve at half-maximal effect); settings: purified USP1/UAF1, Ub-rhodamine cleavage fluorescence; series mostly up to 54.9 µM
Ubiquitin carboxyl-terminal hydrolase 1 (Homo sapiens), sequence (O94782 whole entry, looked up): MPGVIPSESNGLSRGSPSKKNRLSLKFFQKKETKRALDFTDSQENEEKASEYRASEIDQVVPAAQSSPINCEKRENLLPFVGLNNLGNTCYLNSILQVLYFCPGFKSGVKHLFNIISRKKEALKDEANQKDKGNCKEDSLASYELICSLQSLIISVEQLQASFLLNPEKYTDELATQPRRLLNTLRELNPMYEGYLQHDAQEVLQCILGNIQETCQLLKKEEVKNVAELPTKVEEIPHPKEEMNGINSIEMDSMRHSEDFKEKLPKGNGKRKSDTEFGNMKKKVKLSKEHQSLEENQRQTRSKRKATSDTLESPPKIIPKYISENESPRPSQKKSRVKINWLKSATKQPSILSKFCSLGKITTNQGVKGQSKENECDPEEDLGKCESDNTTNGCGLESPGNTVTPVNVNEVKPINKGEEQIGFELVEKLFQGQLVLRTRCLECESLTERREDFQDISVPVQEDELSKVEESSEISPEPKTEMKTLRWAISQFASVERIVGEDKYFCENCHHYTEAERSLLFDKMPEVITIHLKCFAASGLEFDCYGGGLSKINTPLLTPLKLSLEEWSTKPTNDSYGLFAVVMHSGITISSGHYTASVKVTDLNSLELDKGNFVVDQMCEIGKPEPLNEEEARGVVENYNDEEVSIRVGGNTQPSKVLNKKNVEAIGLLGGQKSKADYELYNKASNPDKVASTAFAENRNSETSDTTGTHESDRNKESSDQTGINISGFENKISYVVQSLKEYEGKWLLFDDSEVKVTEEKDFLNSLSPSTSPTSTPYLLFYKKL
Outline: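 Enzyme-free wells gave the negative control, while test wells held 1nM USP1/UAF1 preincubated with compound for 15 min at room temperature. Ub-Rho at 150nM final started the reaction, and fluorescence at 480/540 nm was recorded kinetically.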

[15] = molecular target: Cytochrome P450 3A4 (Homo sapiens) (UniProt P08684); assay: qHTS Assay for Inhibitors and Substrates of Cytochrome P450 3A4 (AID 884; active = well fitted curve in the direction sought with a large enough effect; an effect the other way counts as inactive or inconclusive; also: nearly all actives have a fitted effect of over 50% in size; also: potency is read from the fitted curve at half-maximal effect); settings: recombinant CYP3A4, Luciferin-PPXE luminescence; series mostly up to 57.1 µM
Outline: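 20 nM human CYP3A4 with 25 uM Luciferin-PPXE (at KM) in 200 mM KPO4, preincubated 10 min with compound; NADPH regeneration started a 60 min RT reaction. Luciferin detected by luminescence, normalized to 57 uM ketoconazole as full inhibition.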

[16] = measured here: cell count channel max response
[17] = measured here: lipid channel max response

O=C(c1cnccn1)N1CCC[C@@]2(CCN(c3ncccn3)C2)C1
19.5%: max response [9, 17]
inactive: Potency [1] > 11.4 µM | Potency [2] | activity change, negative = inhibition [3] 7.98% | activity, negative = inhibition [4] -3.83% | Potency [5] > 46 µM | outcome [6] | Potency [7] | Potency [8] | activity change, negative = inhibition [9] 5.72% | Potency [10]
9.64%: max response [9, 16]

O=S(=O)(c1ccccc1)N1CCC2(CC1)CN(c1ncccn1)C2
20.8%: max response [9, 17]
14.7%: max response [9, 16]
inactive: activity change, negative = inhibition [11] -2.52% | Potency [2] | activity change, negative = inhibition [3] 26.7% | activity, negative = inhibition [4] -1.43% | Potency [5] > 46 µM | outcome [6] | Potency [7] | activity change, negative = inhibition [9] 4.75% | Potency [10]

CS(=O)(=O)N1CCC[C@@]2(CCN(C(=O)Nc3cccc(F)c3)C2)C1
inactive: Potency [2] | activity change, negative = inhibition [3] 16.7% | activity, negative = inhibition [4] -3.89% | Potency [5] > 46 µM | outcome [6] | Potency [7] | Potency [8] | activity change, negative = inhibition [9] 1.83% | Potency [10]
6.37%: max response [9, 17]
1.7%: max response [9, 16]

COCCNc1ccnc(-c2cccc(NS(C)(=O)=O)c2)n1
14.8%: max response [9, 16]
inactive: activity change, negative = inhibition [11] -8.74% | activity change, negative = inhibition [3] 12.6% | activity, negative = inhibition [4] -1.1% | Potency [12] > 46 µM | Potency [5] > 46 µM | outcome [6] | Potency [7] | Potency [8] | outcome [13] | activity change, negative = inhibition [9] 9.23% | Potency [14] | Potency [10]
active: Potency [2] 2 µM
25.9%: max response [9, 17]

Cn1cccc1C(=O)N1CCC[C@@]2(CCN(c3ccccn3)C2)C1
28%: max response [9, 17]
20%: max response [9, 16]
inactive: activity change, negative = inhibition [11] 0.459% | activity change, negative = inhibition [3] -3.64% | activity, negative = inhibition [4] -2.5% | Potency [5] > 46 µM | outcome [6] | Potency [7] | Potency [8] | activity change, negative = inhibition [9] 4.31% | Potency [10]
active: Potency [2] 31.6 µM

CC(=O)N1CCC[C@@]2(CCN(Cc3cc(C(F)(F)F)cc(C(F)(F)F)c3)C2)C1
inactive: Potency [1] > 11.4 µM | activity change, negative = inhibition [11] -5.47% | activity change, negative = inhibition [3] 20.4% | activity, negative = inhibition [4] -6.41% | Potency [5] > 46 µM | Potency [7] | activity change, negative = inhibition [9] 5.56% | Potency [10]
18.9%: max response [9, 17]
8.88%: max response [9, 16]

CN(C)c1nc(-c2ccoc2)nc2ccccc12
18.5%: max response [9, 17]
active: Potency [2] 0.501 µM | Potency [14] 56.2 µM
inactive: activity change, negative = inhibition [11] -8.03% | activity change, negative = inhibition [3] -9.32% | activity, negative = inhibition [4] 6.57% | Potency [12] > 46 µM | Potency [5] > 46 µM | outcome [6] | Potency [8] | outcome [13] | activity change, negative = inhibition [9] 8.68% | Potency [10]
8.73%: max response [9, 16]

COc1ccccc1CN1CC[C@@]2(CCCN(C(=O)c3cccc(F)c3)C2)C1
15.7%: max response [9, 16]
25%: max response [9, 17]
inactive: Potency [1] > 11.4 µM | activity change, negative = inhibition [11] -14.6% | activity change, negative = inhibition [3] -10.9% | activity, negative = inhibition [4] 10.2% | Potency [5] > 46 µM | outcome [6] | Potency [7] | activity change, negative = inhibition [9] 5.1% | Potency [10]

CNc1ccnc(-c2ccccc2C(F)(F)F)n1
6.45%: max response [9, 17]
inactive: activity change, negative = inhibition [11] 1.92% | activity change, negative = inhibition [3] 5.43% | activity, negative = inhibition [4] -22.6% | Potency [12] > 46 µM | Potency [5] > 46 µM | outcome [6] | Potency [7] | Potency [8] | outcome [13] | activity change, negative = inhibition [9] 4.06% | Potency [14] | Potency [10]
active: Potency [2] 12.6 µM
2.06%: max response [9, 16]

COC(=O)N1CCC2(CC1)CN(c1ccccn1)C2
5.09%: max response [9, 17]
active: Potency [8] 25.1 µM
inactive: activity change, negative = inhibition [11] -6.58% | Potency [2] | activity change, negative = inhibition [3] -21.4% | activity, negative = inhibition [4] 9.9% | Potency [5] > 46 µM | outcome [6] | Potency [7] | Potency [15] | activity change, negative = inhibition [9] 1.4% | Potency [10]
2.42%: max response [9, 16]

Cc1noc(C)c1-c1nccc(-n2ccnc2)n1
active: Potency [2] 0.2 µM | Potency [15] 1.26 µM
inactive: Potency [1] > 11.4 µM | activity change, negative = inhibition [3] -0.351% | activity, negative = inhibition [4] 16.2% | Potency [12] > 46 µM | Potency [5] > 46 µM | outcome [6] | Potency [7] | Potency [8] | outcome [13] | activity change, negative = inhibition [9] 7.83% | Potency [14] | Potency [10]
12.5%: max response [9, 16]
20.6%: max response [9, 17]

COc1ccc(C(=O)N2CCC3(CCCN(Cc4ccncc4)C3)CC2)cc1
inactive: activity change, negative = inhibition [11] -3.23% | Potency [2] | activity change, negative = inhibition [3] -17.9% | activity, negative = inhibition [4] 2.74% | Potency [5] > 46 µM | outcome [6] | Potency [7] | Potency [8] | activity change, negative = inhibition [9] 3.4% | Potency [10]
active: Potency [15] 7.94 µM
8.92%: max response [9, 17]
2.99%: max response [9, 16]

COC(=O)N1CCC2(CC1)CN(C(=O)Nc1cccc(C#N)c1)C2
inactive: Potency [1] > 11.4 µM | Potency [2] | activity change, negative = inhibition [3] 6.57% | activity, negative = inhibition [4] -1.88% | Potency [5] > 46 µM | outcome [6] | Potency [7] | activity change, negative = inhibition [9] 4.73% | Potency [10]
8.67%: max response [9, 17]
-0.334%: max response [9, 16]

COc1ncc2ncc(=O)n(C)c2n1
active: Potency [2] 12.6 µM
24.1%: max response [9, 17]
inactive: Potency [1] > 11.4 µM | activity change, negative = inhibition [3] 2.1% | activity, negative = inhibition [4] -12.1% | Potency [12] > 9.22 µM | Potency [5] > 46 µM | outcome [6] | Potency [7] | activity change, negative = inhibition [9] 6.15% | Potency [10]
14.9%: max response [9, 16]
